# Paper PMC4336329 (PLoS ONE, 2015)
# Among all 310,000 compounds or so, about 14,000 (4.5%) showed an effect of 50% or more. The effect is printed as a negative number. The sample as a whole holds a higher share of strong results than the screen did.
# Target: human ether-à-go-go-related gene (hERG) potassium channel (human, UniProt Q12809)
# Assay: primary screen, population patch clamp on CHO cells stably expressing hERG; higher = less effect of the substance
# 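Note: peak tail current of the secondary pulse compared with the same well before compound.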
# Chain of human ether-à-go-go-related gene (hERG) potassium channel (Q12809 whole entry, looked up): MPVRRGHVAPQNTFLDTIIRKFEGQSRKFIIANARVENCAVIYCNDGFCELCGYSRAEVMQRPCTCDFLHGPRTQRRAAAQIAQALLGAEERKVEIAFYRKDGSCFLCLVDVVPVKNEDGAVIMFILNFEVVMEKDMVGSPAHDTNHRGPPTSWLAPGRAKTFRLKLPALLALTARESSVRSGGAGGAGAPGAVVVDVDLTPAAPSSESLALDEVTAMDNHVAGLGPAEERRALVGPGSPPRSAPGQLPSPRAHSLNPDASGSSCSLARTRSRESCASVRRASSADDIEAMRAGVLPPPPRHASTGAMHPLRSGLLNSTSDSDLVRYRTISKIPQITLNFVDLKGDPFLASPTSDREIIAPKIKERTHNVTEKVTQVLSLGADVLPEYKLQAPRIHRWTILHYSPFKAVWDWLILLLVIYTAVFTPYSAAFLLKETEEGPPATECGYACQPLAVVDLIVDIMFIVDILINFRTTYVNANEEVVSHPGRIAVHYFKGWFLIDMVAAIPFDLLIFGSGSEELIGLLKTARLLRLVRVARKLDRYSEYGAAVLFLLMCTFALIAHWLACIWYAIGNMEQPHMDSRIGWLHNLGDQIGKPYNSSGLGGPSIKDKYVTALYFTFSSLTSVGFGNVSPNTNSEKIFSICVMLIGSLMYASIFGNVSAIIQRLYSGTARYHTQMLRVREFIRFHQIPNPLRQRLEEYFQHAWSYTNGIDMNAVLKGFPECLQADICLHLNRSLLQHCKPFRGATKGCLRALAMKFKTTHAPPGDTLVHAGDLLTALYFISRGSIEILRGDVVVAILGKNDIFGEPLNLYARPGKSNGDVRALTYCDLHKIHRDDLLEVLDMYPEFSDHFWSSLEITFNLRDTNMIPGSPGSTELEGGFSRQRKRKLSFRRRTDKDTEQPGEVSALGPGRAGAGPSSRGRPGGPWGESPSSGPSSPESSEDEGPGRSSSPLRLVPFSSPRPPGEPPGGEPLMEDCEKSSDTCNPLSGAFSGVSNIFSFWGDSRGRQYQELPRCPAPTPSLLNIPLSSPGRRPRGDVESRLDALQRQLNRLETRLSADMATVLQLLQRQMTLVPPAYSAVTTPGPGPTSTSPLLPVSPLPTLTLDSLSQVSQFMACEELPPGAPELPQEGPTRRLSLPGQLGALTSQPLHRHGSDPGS
row,Structure (SMILES),"hERG current change (%, negative = inhibition) at 10uM [%]"
1,Cc1ccc2nc(N(CCCN(C)C)C(=O)CCc3ccccc3)sc2c1.Cl,-66
2,CCCCn1c2ccc(F)cc2c2nnc(NN)nc21,-44.9
3,Cc1ccc(S(=O)(=O)N(C)C)cc1NC(=O)C1CCCC1,2.05
4,O=C(Nc1ccccc1)N1CCCN(c2nccc(C(F)(F)F)n2)CC1,-5.36
5,Cc1ccc(N2C(=N)SCC2=O)cc1Cl,-70.6
6,CC(C)CC(=O)NC(=S)Nc1nc(-c2cccc3ccccc23)cs1,12.7
7,CCc1ccc2c(c1)C(C)=CC(C)(C)N2,17
8,Cc1ccc2c(c1)C1CN(C)CCC1N2S(=O)(=O)c1cccc(C(F)(F)F)c1 (centres unmarked),-40.1
9,COc1ccc(OCC2NCCc3cc(OC)c(OC)cc32)cc1 (centres unmarked),-8.93
10,O=C(Nc1ccccc1C(=O)Nc1ccccc1)c1cccs1,-0.413
11,O=C(CCCCCCN1C(=O)c2ccccc2C1=O)Nc1nccs1,12.2
12,CCC1CCCN1Cn1cnc2c([nH]c3ccc(OC)cc32)c1=O (centres unmarked),-62.6
13,Nc1cc[n+](CC(=O)c2ccc3c(c2)OCCO3)cc1.[Br-],-0.154
14,CC(C)(C)c1ccc(C(=O)NNC(=O)CCc2ccccc2)cc1,7.16
15,O=C(COC(=O)c1cc(-c2ccncc2)nc2ccccc12)Nc1ccc2c(c1)OCO2,2.21
16,COc1cccc(C2c3[nH]c4ccccc4c3C[C@H]3C(=O)N(CCCCCO)CC(=O)N23)c1 (some centres unmarked),-64.9
17,NS(=O)(=O)c1ccc(N/N=C/c2ccc[nH]2)c([N+](=O)[O-])c1,0.228
18,O=C(CSc1ccc(-c2ccco2)nn1)Nc1ccccc1,-47.6
19,CCOC(=O)C1(Cc2ccccc2)CCCN(CCCn2cccn2)C1 (centres unmarked),-14.2
20,CCC(=O)c1ccc(N2CCN(C(=O)Cc3ccccc3)CC2)c(F)c1,-36.5
21,Cl.OC(COCC1COc2ccccc2O1)CN1CCc2ccccc2C1 (centres unmarked),-64.9
22,Cc1ccc(NCc2nnc(SCC(=O)NCc3ccco3)n2CC2CCCO2)cc1Cl (centres unmarked),-7.7
23,CC(C(=O)O)N1C(=O)c2cccc3cccc1c23 (centres unmarked),1.97
24,Cn1c(=O)[nH]c(=O)c2c1nc(CN1CCN(Cc3ccccc3)CC1)n2CC(N)=O,7.32
25,CCOC(=O)c1cnc(SCC(=O)Nc2sc(C)c(C)c2C#N)nc1N,14.2
26,COc1ccc(S(=O)(=O)N(C)c2ccc(C(=O)Nc3ccccc3C(=O)N3CCOCC3)cc2)cc1,-6.94
27,c1cc2c(cc1-c1[nH]ncc1CN1CC3C[C@@H]4CC1C[C@H](C3)C4)OCO2,-44.3

row,Structure (SMILES),"hERG current change (%, negative = inhibition) at 10uM [%]"
1,CC(=O)N1CCN(c2ccc(Nc3nc(C)nc4c3oc3ccccc34)cc2)CC1.Cl,-51.3
2,O=C(Nc1ccc(Cl)cc1)N1CC2CC(C1)c1cccc(=O)n1C2 (centres unmarked),4.31
3,CN(C)CCCN(C(=O)COc1ccc(Cl)cc1)c1nc2ccc(F)cc2s1.Cl,-21.4
4,COc1ccc(C(=O)C2CCCN(Cc3nc4ccccc4nc3C)C2)cc1OC (centres unmarked),-84.9
5,CCOc1ccc(OCCC(=O)OCC(=O)NC2CCCCC2)cc1,11.4
6,CCOC(=O)NNc1nncc2ccccc12.Cl,2.17
7,Cc1cc(S(=O)(=O)N2CCN(c3ccccc3C)CC2)ccc1F,1.78
8,Cc1cc(C)n(-c2nc3c(c(=O)[nH]c(=O)n3C)n2CC(O)COc2ccccc2C)n1 (centres unmarked),-31.9
9,CN1/C(=C/C(=O)c2nc(S(C)(=O)=O)ncc2Cl)C(C)(C)c2ccccc21,-29.9
10,O=C(CSc1nn(-c2ccccc2)c(=S)s1)Nn1cnnc1,14.8
11,COc1cc(CNCCc2ccc(F)cc2)ccc1OCc1ccc(Cl)nc1.Cl,-68.2
12,CCOC(=O)C1(Cc2ccc(Cl)cc2)CCN(C(=O)C2=NNC(=O)CC2)CC1,-69.6
13,Cc1ccc2c(c1)N(CC(=O)N1CCOCC1)C(=O)CO2,4.9
14,CNC(=O)C(C)N1c2cccc3cccc(c23)S1(=O)=O (centres unmarked),22.3
15,COCC(=O)Nc1ccc(C(C)C)cc1,-1.68
16,Cc1ccc(C)c2[nH]c(=O)c(CN(CC3CCCO3)C(=O)NC3CCCCC3)cc12 (centres unmarked),-2.81
17,CN1CCN(c2nc(-c3ccccc3O)nc3ccccc23)CC1,9.47
18,CN1C(=O)Cc2cc(S(=O)(=O)N3CCN(c4ccc(Cl)cc4)CC3)ccc21,-2.2
19,CCOc1cc2c(cc1OCC)C(C(=O)O)C(c1cc(OC)c(OC)c(OC)c1)N(C)C2=O (centres unmarked),3.02
20,Cc1ccc2oc(C(=O)N3CCN(c4cccc(C)n4)CC3)c(C)c2c1,8.84
21,CCN(CC)c1ncnc2scc(C3COc4ccccc4O3)c12 (centres unmarked),-8.77
22,O=C(CCn1cccn1)N1CCCC(N2CCN(c3cccc(C(F)(F)F)c3)CC2)C1 (centres unmarked),-53.6
23,CCCCOc1c(Br)cc(CNCCCN2CCOCC2)cc1OC.Cl,-35
24,CN1CCN(C(=O)/C=C/c2cccc(Cl)c2)CC1,-6.45
25,CN(CC(=O)Nc1cccc(F)c1)C(=O)c1ccncc1,4.28
26,COc1cc(/C=C2\C(=O)N(CCC#N)N=C2C)ccc1OCC(=O)Nc1ccccc1,-7.3
